Records with an inconclusive call do not appear. Where a call stands in place of a potency, no number is given. Activity calls are given as the source filed them. The call rests on the fitted dose curve; in most records, active means well fitted cell-killing curve with a large enough effect; inconclusive means small, poorly fitted or top-dose-only effect, or effect the other way; inactive means flat fitted curve, though single readings scatter.

This experiment has as its system CASKI. Put plainly: Primary qHTS to identify gynecologic anti-cancer compounds using libraries of approved drugs and bioactive compounds (AID 1345084). Further: nearly all actives have a fitted effect of over 55% in size. The note with it: Gynecologic cancer cell panel viability, ATPlite luminescence, 48 h; series mostly up to 57.5 µM. Summed up: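 Cell viability after 48 h drug treatment, ATPlite luminescence readout; five doses.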
As for `CC1OC(OC2C(O)COC(O[C@@H]3[C@@H](O)[C@@H](O)[C@H](OC4C(OC(=O)[C@]56CCC(C)(C)CC5C5=CCC7[C@@]8(C)C[C@H](O)[C@H](OC9OC(CO)C(O)C(O)C9O)[C@@](C)(CO)C8[C@H](O)C[C@@]7(C)[C@]5(C)CC6)OCC(O)C4O)O[C@H]3C)C2O)C(O)C(O)C1O` (stereo not given in full), the activity change, negative = cytotoxicity is 20% [at 6.55 µM] (inactive).

For `C[C@@H](O[C@H]1OCCN(Cc2nn(P(=O)(O)O)c(=O)[nH]2)[C@H]1c1ccc(F)cc1)c1cc(C(F)(F)F)cc(C(F)(F)F)c1`, the Potency result was “inactive”.

On to `CCCc1cc(C)[nH]c(=O)c1CNC(=O)c1cc(-c2ccc(N3CCN(C(C)C)CC3)nc2)cc2c1cnn2C(C)C`, for which the Potency entry was “inactive”.

With `O=C(NCCCNC(=O)c1ccc[nH]c1=O)c1cc(-c2ccccc2)on1`, the Potency result was “inactive”.

With `C=C1CC2OC(=O)C(=C)C2C(OC(=O)/C(C)=C\C)CC2(C)OC1=CC2=O` (stereo not given), the Potency result was “inactive”.

For the compound `Cn1sc(=O)n(Cc2ccccc2)c1=O`, the Potency entry is “inactive”.

As to `COC(CCc1ccc(O)cc1)CC(=O)CCc1ccc(O)cc1` (stereo not given), the Potency entry is “inactive”.

Regarding `C[C@@H](N[C@H]1CCCC[C@@H]1NC(=O)c1ccc(Cl)cc1)c1cccc2ccccc12`, the Potency entry is “inactive”.

In the case of `C/C=C(/C)C(=O)O[C@H]1[C@H](OC(=O)/C(C)=C\C)[C@@]23C(CC1(C)C)[C@]1(CCC4[C@@]5(C)CC[C@H](O[C@@H]6O[C@H](C(=O)O)[C@@H](O)[C@H](O[C@@H]7O[C@H](CO)[C@H](O)[C@H](O)[C@H]7O[C@@H]7O[C@@H](C)[C@H](O)[C@@H](O)[C@H]7O[C@@H]7OC[C@@H](O)[C@H](O)[C@H]7O)[C@H]6O[C@@H]6O[C@H](CO)[C@H](O)[C@H](O)[C@H]6O)C(C)(C)C5CC[C@@]4(C)[C@]1(C)C[C@H]2O)O[C@H]3O` (stereo not given in full), the activity change, negative = cytotoxicity was -8.52% [at 6.55 µM] (inactive).

For `CN[C@@H]1[C@H](O[C@H]2[C@H](O[C@@H]3[C@@H](O)[C@H](O)[C@@H](N=C(N)N)[C@H](O)[C@H]3N=C(N)N)O[C@@H](C)[C@]2(O)CO)O[C@@H](CO)[C@H](O)[C@H]1O`, the Potency entry is “inactive”.

For the origin of these results see PubChem BioAssay (NCATS).
